Measured values from PubChem BioAssay (NCI).
Compounds without any hit were thinned out: in the full panel of roughly 83,000, 20% have a hit.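 Interpretation: 100, growth as untreated; towards 0, rising growth inhibition; 0, no net growth; 0 to -100, cell death. Compounds scoring below 10 were considered active.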 Unmarked numbers belong to inactive results. Calls of active or inactive are those of the source.

Tests used:
Assay in all cases: NCI-60 one-dose screen, 48 h (100 = growth as untreated, 0 = no growth, -100 = all killed)
Settings in all cases: 10 µM
[1] = test system: NCI-H23 lung
[2] = test system: NCI-H226 lung
[3] = test system: NCI-H322M lung
[4] = test system: HOP-62 NSCLC
[5] = test system: NCI-H460 lung
[6] = test system: HOP-92 NSCLC
[7] = test system: NCI-H522 lung
[8] = test system: A549/ATCC NSCLC
[9] = test system: 786-0 renal
[10] = test system: COLO 205 colon

Fc1cc(-c2ncc(-c3cc(F)c(F)c(F)c3)c(NC3CCCCCC3)n2)cc(F)c1F
growth [1]: 102%
growth [2]: 95.9%
growth [3]: 102%
growth [4]: 122%
growth [5]: 102%
growth [6]: 88.8%
growth [7]: 120%
growth [8]: 85.6%
growth [9]: 98.3%
growth [10]: 115%

COc1cc(CSc2nc3ccc(Cl)cc3c(=O)n2Cc2ccccc2)cc(OC)c1OC
growth [1]: 25%
growth [2]: 47.9%
growth [3]: 47.5%
growth [4]: 37.7%
growth [5]: 20.5%
growth [6]: 71.3%
growth [7]: -0.0842% (active)
growth [8]: 42.2%
growth [9]: 43.4%
growth [10]: -37.8% (active)

C#Cc1ccc(-n2c(/C=C/c3cc(OC)c(OC)c(OC)c3)nc3ncccc3c2=O)cc1
growth [1]: 73.6%
growth [2]: 56.1%
growth [3]: 68.3%
growth [4]: 66.2%
growth [5]: 72.6%
growth [6]: 6.32% (active)
growth [7]: 7.99% (active)
growth [8]: 44.1%
growth [9]: 75.9%
growth [10]: 31.1%

S=c1c2ncccc2c(-c2ccccn2)nn1Cc1ccccn1
growth [1]: 90.6%
growth [2]: 104%
growth [3]: 102%
growth [4]: 85.3%
growth [5]: 108%
growth [6]: 94.7%
growth [7]: 88.5%
growth [8]: 81%
growth [9]: 96.9%
growth [10]: 92.8%

CCOCC[P+](c1ccccc1)(c1ccccc1)c1ccccc1
growth [1]: 36%
growth [2]: 80%
growth [3]: 82%
growth [4]: 50.3%
growth [5]: 58.7%
growth [6]: -6.22% (active)
growth [7]: 26.2%
growth [8]: 45.3%
growth [9]: 72.5%
growth [10]: 44.5%

CCCCCN(CCCCC)C(C)C(O)c1ccc2cc(Cl)c3ccccc3c2c1 (stereo not given)
growth [1]: 84.9%
growth [2]: 86.2%
growth [3]: 103%
growth [4]: 92.1%
growth [5]: 80.5%
growth [6]: 55.9%
growth [7]: 90%
growth [8]: 102%
growth [9]: 98.5%
growth [10]: 83.9%

c1ccc(CC(NCCNC(Cc2ccccc2)c2ccccc2)c2ccccc2)cc1 (stereo not given)
growth [1]: 25%
growth [2]: 38%
growth [3]: 66.2%
growth [4]: 61.1%
growth [5]: -13.9% (active)
growth [6]: -9.41% (active)
growth [7]: -40.5% (active)
growth [8]: 36.8%
growth [9]: 35.9%
growth [10]: -59.5% (active)

COc1ccc(-c2cc(/C=C3\C(=O)Nc4cc(Cl)ccc43)[nH]n2)cc1OC
growth [1]: 92.9%
growth [2]: 80.8%
growth [3]: 89.8%
growth [4]: 75%
growth [5]: 62.9%
growth [6]: 81.7%
growth [7]: 46%
growth [8]: 75.7%
growth [9]: 105%
growth [10]: 79.4%

COc1ccc(/C(=C/c2cc(OC)c(OC)cc2[N+](=O)[O-])C(=O)O)cc1
growth [1]: 103%
growth [2]: 101%
growth [3]: 118%
growth [4]: 94.1%
growth [5]: 110%
growth [6]: 97.2%
growth [7]: 107%
growth [8]: 108%
growth [9]: 106%
growth [10]: 127%

CCOC(=O)c1cc2c(n1Cc1ccccc1)-c1oncc1CC2
growth [1]: 89.5%
growth [2]: 84.4%
growth [3]: 60.4%
growth [4]: 92.5%
growth [5]: 19.6%
growth [6]: 75.6%
growth [7]: 41.1%
growth [8]: 89.1%
growth [9]: 107%
growth [10]: 86.2%

CCCOCC(O)CNCCN (stereo not given)
growth [1]: 109%
growth [2]: 121%
growth [3]: 105%
growth [4]: 92.6%
growth [5]: 104%
growth [6]: 56.9%
growth [7]: 102%
growth [8]: 102%
growth [9]: 105%
growth [10]: 110%

O=c1ccc2nc(-c3ccccc3)nn(-c3ccccc3)c-2c1
growth [1]: 54.4%
growth [2]: 68.1%
growth [3]: 88.2%
growth [4]: 69.5%
growth [5]: 81.4%
growth [6]: -33% (active)
growth [7]: -90.5% (active)
growth [8]: 73.7%
growth [9]: 48.6%
growth [10]: -78.8% (active)

COc1ccc(-c2csc(-c3cc(Cl)cc(Cl)c3Cl)n2)cc1
growth [1]: 91.4%
growth [2]: 88.9%
growth [3]: 98.6%
growth [4]: 91.1%
growth [5]: 97.9%
growth [6]: 85.8%
growth [7]: 81.8%
growth [8]: 54.5%
growth [9]: 111%
growth [10]: 91.6%

O=C(NCCCl)c1cc(Cl)cc(Cl)c1
growth [1]: 103%
growth [2]: 102%
growth [3]: 98.2%
growth [4]: 109%
growth [5]: 113%
growth [6]: 109%
growth [7]: 92.8%
growth [8]: 90.7%
growth [9]: 102%
growth [10]: 112%

Cc1nc(Nc2nc3ccccc3o2)nc(-c2cccc([N+](=O)[O-])c2)c1C(=O)Nc1ccc(F)c(Cl)c1
growth [1]: 0.258% (active)
growth [2]: 10.3%
growth [3]: 24.9%
growth [4]: 16%
growth [5]: 2.04% (active)
growth [6]: -38.9% (active)
growth [7]: -20.5% (active)
growth [8]: 5.85% (active)
growth [9]: 18.4%
growth [10]: 9.63% (active)

NS(=O)(=O)c1ccc(N2N=C(c3ccc(-c4ccccc4)cc3)CC2c2ccc(Cl)cc2)cc1 (stereo not given)
growth [1]: 85.9%
growth [2]: 81%
growth [3]: 87.6%
growth [4]: 90.8%
growth [5]: 70.1%
growth [6]: 78.4%
growth [7]: 75.1%
growth [8]: 64.1%
growth [9]: 95.9%
growth [10]: 103%

CCNC1(NC#N)CCCCC1
growth [1]: 102%
growth [2]: 95.6%
growth [3]: 113%
growth [4]: 109%
growth [5]: 113%
growth [6]: 85%
growth [7]: 123%
growth [8]: 91.4%
growth [9]: 100%
growth [10]: 111%

Nc1ncc(-c2ccc(C(F)(F)F)cc2)c(NC2CCCCCC2)n1
growth [1]: 11.9%
growth [2]: 39.6%
growth [3]: 66.7%
growth [4]: 57.7%
growth [5]: 44.9%
growth [6]: -12.1% (active)
growth [7]: -6.45% (active)
growth [8]: 18.6%
growth [9]: 51.3%
growth [10]: 38.5%

CC(=O)c1c(O)cc2c3c1OC(C)(C)C1CCC(C)(CC31)O2 (stereo not given)
growth [1]: 100%
growth [2]: 85.8%
growth [3]: 98%
growth [4]: 106%
growth [5]: 108%
growth [6]: 92%
growth [7]: 102%
growth [8]: 98.1%
growth [9]: 104%
growth [10]: 92.3%

Cc1cc(/C=C2\SC(=Nc3ccccc3)N(C3CCCC3)C2=O)c(C)n1-c1ccc(Cl)cc1
growth [1]: -19.8% (active)
growth [2]: -66.6% (active)
growth [3]: -55% (active)
growth [4]: -69.6% (active)
growth [5]: -57.4% (active)
growth [6]: -74.2% (active)
growth [7]: -66.8% (active)
growth [8]: -27.5% (active)
growth [9]: -85.1% (active)
growth [10]: -94.5% (active)

CCc1ccc(-c2nnc(COc3ccc(-c4nc5ccc(C)cc5[nH]4)cc3OC)o2)cc1
growth [1]: 57.2%
growth [2]: 48.6%
growth [3]: 87.2%
growth [4]: 32.6%
growth [5]: 63.5%
growth [6]: 74.1%
growth [7]: 71.3%
growth [8]: 61.6%
growth [9]: 21%
growth [10]: 84.7%

CC(=O)Nc1ccc2c(c1)C(N1CC3CCC(CC3)C1)c1ccccc1-2 (stereo not given)
growth [1]: 90.7%
growth [2]: 85%
growth [3]: 115%
growth [4]: 96.5%
growth [5]: 64.3%
growth [6]: 64.2%
growth [7]: 108%
growth [8]: 85.9%
growth [9]: 92.5%
growth [10]: 68.6%

CCN1CCN(c2nc(NNC(=O)c3cccc(OC)c3)nc(N3CCN(C(c4ccccc4)c4ccccc4)CC3)n2)CC1
growth [1]: 78.5%
growth [2]: 94.5%
growth [3]: 89.7%
growth [4]: 87.1%
growth [5]: -9.84% (active)
growth [6]: 42.8%
growth [7]: 97%
growth [8]: 65.3%
growth [9]: 72.8%
growth [10]: -31.6% (active)

CCCCCCCCCCCCCC[n+]1ccccc1
growth [1]: -11.7% (active)
growth [2]: -19% (active)
growth [3]: 16.9%
growth [4]: -62% (active)
growth [5]: -44.8% (active)
growth [6]: -50.8% (active)
growth [7]: -66.9% (active)
growth [8]: -55.8% (active)
growth [9]: -53.5% (active)
growth [10]: -93% (active)

O=C(NC1CCCC1)c1ccc(N2CCC(NCc3cccc(C(F)(F)F)c3)CC2)cc1
growth [1]: 93.5%
growth [2]: 84.6%
growth [3]: 89.1%
growth [4]: 77.4%
growth [5]: 99.5%
growth [6]: 52.7%
growth [7]: 93.6%
growth [8]: 93%
growth [9]: 84.3%
growth [10]: 8.68% (active)

COc1cccc(C(=O)N(c2ccc(F)c(F)c2)C(C(=O)NC(C)(C)C)c2cc3c(C)cc(C)cc3nc2Cl)c1 (stereo not given)
growth [1]: 66%
growth [2]: 65.7%
growth [3]: 84.7%
growth [4]: 86.6%
growth [5]: 64.1%
growth [6]: 47%
growth [7]: 61.6%
growth [8]: 52.8%
growth [9]: 76.6%
growth [10]: 70.2%

COc1cc2c3c(cccc3c1)C(=O)N(CCN1CCCC1)C2=O
growth [1]: 32.5%
growth [2]: 0.818% (active)
growth [3]: 13.6%
growth [4]: 25.7%
growth [5]: -22% (active)
growth [6]: -8.44% (active)
growth [7]: -11% (active)
growth [8]: 6.08% (active)
growth [9]: 36.1%
growth [10]: 4.92% (active)
